Screens: PubChem, National Center for Advancing Translational Sciences (NCATS)
This is a sample that favours compounds with a hit; in the whole collection about 8.2% have one here.
SW480 rereplic: A quantitative high throughput screen for small molecules that induce DNA re-replication in SW480 colon adenocarcinoma cells. Potency, µM (series often up to 46.1 µM), for inactives: at the highest dose re-replication activation, actives largely listed as activators. 340,000 tested, 1.8% active. SW480 DNA re-replication, Hoechst DNA content imaging, 48 h. AID 624297, 2012; note: % of control where 0% means no effect; nearly all actives have a fitted effect of over 55% in size
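SW480 cells exposed to compounds for 48 hr at 37 C, 5% CO2, then Hoechst-stained 40 min. Nuclear DNA content imaged by fluorescence scanning (405 nm excitation, 500-530 nm emission); re-replication scored as increased high-intensity nuclei.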
KB-3-1 tox: qHTS assay for MDR1-selective chemotherapeutics: Primary screen using the parental adenocarcinoma cell KB-3-1; KB-3-1 viability, CellTiter-Glo ATP luminescence, 72 h; Potency, µM (doses to about 46.1 µM), most hits filed as cytotoxic; 400,000 tested, 1.4% active; AID 1347075, 2019; note: % is set by controls: 0 for no effect and ±100 for the full control effect; nearly all actives have a fitted effect of over 60% in size
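Screening of KB-3-1 cells (DMEM, 10% FBS, phenol-red free) ran from lowest to highest compound concentration; after 72 h at 37 °C viability was read luminescently and curves fitted.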
MCF10A rerep: A quantitative high throughput screen for small molecules that induce DNA re-replication in MCF 10a normal breast cells; MCF 10A DNA re-replication, Hoechst nuclear intensity, 48 h; Potency, µM (titrated, usually from 46.1 µM), inactives show top-dose activity, positive = re-replication, usual class: activators; 350,000 tested, 2.9% active; AID 624296, 2012; note: % of control where 0% means no effect; nearly all actives have a fitted effect of over 50% in size
KB-V1 cytotox: qHTS assay for MDR1-selective chemotherapeutics: Primary screen using the drug-selected MDR subline cells KB-V1. KB-V1 MDR cells viability, CellTiter-Glo, 72 h. Potency, µM (doses to about 46.1 µM), actives largely listed as cytotoxic. 400,000 tested, 3.4% active; note: % is set by controls: 0 for no effect and ±100 for the full control effect; nearly all actives have a fitted effect of over 60% in size
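KB-V1 cells (P-gp-expressing MDR subline of KB-3-1) in phenol-red-free DMEM with 10% FBS were exposed to library compounds over a concentration series for 72 h at 37 degrees C. Viability read by CellTiter-Glo luminescence; concentration-effect curves fitted after normalization.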
ELG1 repair inh: qHTS screen for small molecules that inhibit ELG1-dependent DNA repair in human embryonic kidney (HEK293T) cells expressing luciferase-tagged ELG1; Potency, µM (top dose mostly 46.1 µM), without a hit: at the highest dose activity change, negative = inhibition, hits mostly inhibitors; HEK293T ELG1-luciferase reporter, luminescence, 16 h; DNA damage induced by 5-fluorouridine; 330,000 tested, 2.3% active; note: % is set by controls: 0 for no effect and ±100 for the full control effect; nearly all actives have a fitted effect of over 55% in size
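Cells (2,000 per well) received 5-fluorouridine plus test compound or DMSO and were incubated 16 hr at 37 °C, 5% CO2. Luciferase activity was read by luminescence 30 min after ONE-Glo addition; signal suppression marked inhibition of damage-induced ELG1 function.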
An asterisk follows results filed as active; i = inactive; ? = inconclusive; · = no result shown. Calls come from the whole dose curve; as a rule, active = well fitted curve in the direction sought with a large enough effect; inconclusive = small, poorly fitted or top-dose-only effect, or another doubt; inactive = no such curve, though single readings can be large; an effect the other way counts as inactive or inconclusive. Potency is the fitted concentration of half-maximal effect.

SMILES | SW480 rereplic | KB-3-1 tox | MCF10A rerep | KB-V1 cytotox | ELG1 repair inh
COc1ccc(C(=O)NC(C(=O)NCC2CCCO2)C(C)C)cc1 (centres undefined) | 3% | i | -6% | i | 7%
CCOc1ccc(/C=N/NC(=O)c2cc3c(OC)cc(OC)cc3[nH]2)cc1OC | ? | i | ? | i | 23µM*
O=C(CCCn1c(=S)[nH]c2cc3c(cc2c1=O)OCO3)N1CCN(C2CCCCC2)CC1 | 16% | i | 11% | i | -1%
CCc1nc(N2CCCCC2)c2oc3ccccc3c2n1 | ? | i | 6% | ? | ·
CCCCCCCCN1C(=O)[C@H](CC(=O)NCCCOCCCC)C[C@@]2(C(=O)OC)CC(C)(C)CC=C12 | · | 18µM* | · | 23µM* | ·
CN(C)CCNC(=O)Cn1nc(N2CCN(c3ccccc3)CC2)ccc1=O | · | i | · | i | ·
COc1ccc(OC)c(Nc2cc(C)nc3ccccc23)c1 | 18% | ? | ? | 18µM* | 21µM*
CCC(C(=O)NC1CCCC1)N(C(=O)Cn1nnc(-c2ccc(OC)c(OC)c2)n1)C1CCCCC1 (centres undefined) | 1% | i | 3% | i | ?
COc1ccccc1/C=C/C(=O)/C=C/c1ccccc1O | ? | ? | 10µM* | ? | ?
O=C(COC(=O)CCC1CCCC1)Nc1ccc(Cl)cc1F | 23µM* | i | -6% | i | 1%
Cn1c(N)c(C(=O)CCl)c(=O)n(Cc2ccccc2)c1=O | ? | ? | -8% | i | 21µM*
C[C@H](CO)N1C[C@H](C)[C@H](CN(C)S(=O)(=O)c2cccs2)Oc2ncc(-c3cc4ccccc4o3)cc2C1=O | · | i | · | i | ·
COc1ccc(C)cc1NC(=O)NC(C)c1ccncc1 (centres undefined) | -15% | i | -1% | i | -8%
O=c1c(Cl)cc(Cl)nn1-c1ccccc1 | ? | ? | 5.8µM* | ? | 23µM*
C=CCc1c(C)nc(-c2ccccc2)nc1N/N=C(\C)c1ccc(N)cc1 | 3% | ? | -21% | 23µM* | -5%
Cc1ccc(NC(=O)c2ccc(S(=O)(=O)N3CCCCCC3)cc2)nc1 | 3% | i | 5% | ? | ?
CCOC(=O)[C@]12CCC=C1N(CCC1=CCCCC1)C(=O)[C@H](CC(=O)NCC1CCCCC1)C2 | · | i | · | ? | ·
CCOC(=O)c1c(-c2ccccc2)csc1NC(=O)CSc1ccccc1 | -1% | i | 9% | 18µM* | -1%
Cc1ccc(-c2nc(-c3ccccn3)no2)cc1 | -3% | 9.2µM* | 2% | 6.5µM* | ?
COc1ccc(NCc2nc3ccccc3n2CCOc2ccccc2)cc1 | 2% | ? | ? | 2.3µM* | ?
COC(=O)c1c(C)oc2ccc(N(C(=O)c3ccncc3)S(=O)(=O)c3cc(C)ccc3C)cc12 | · | 13µM* | · | 6.5µM* | ·
COc1ccc(-c2nc(C)c(CCNC(=O)C(=O)Nc3ccccc3OC)s2)cc1 | · | i | · | i | ·
CC(=O)c1cccc(-c2ccnc3c2CC(C(=O)NCCc2ccccc2)O3)c1 (centres undefined) | · | 2.3µM* | · | 3.3µM* | ·
CC(=O)c1c(C)n(-c2ccc(Cl)cc2)c2ccc(OC(=O)COc3ccccc3)cc12 | · | i | · | i | ·
CCOC(=O)/C=C1\SCC(=O)N1CC(=O)NC(c1ccccc1)c1ccccc1 | 5% | i | 5% | 6.5µM* | -15%
SMILES | SW480 rereplic | KB-3-1 tox | MCF10A rerep | KB-V1 cytotox | ELG1 repair inh
FC(F)(F)c1ccncc1-c1nnnn1-c1ccc(Cl)cc1 | -21% | i | 5% | i | ?
CC(C)C1C(=O)N(Cc2cn(CC3CCCCC3)nn2)CCS(=O)(=O)N1Cc1ccc(-c2ccncc2)cc1 (centres undefined) | · | i | · | i | ·
C=CCc1ccccc1OCC(O)CNC(=O)c1ccccc1C(=O)O (centres undefined) | 1% | i | -2% | i | 6%
CCn1c(-c2cc(-c3ccc(C)cc3)nc3ccccc23)n[nH]c1=S | -6% | i | -1% | i | -4%
Fc1cccc(Nc2nc(N3CCOCC3)nc(N3CCOCC3)n2)c1 | ? | ? | 23µM* | i | ?
CN(C)c1ccc(-c2ccc(CCO)cc2)cc1 | · | i | · | i | ·
O=C(c1ccc(-c2ccc([N+](=O)[O-])cc2)o1)N1CCCC(C(F)(F)F)C1 (centres undefined) | -6% | i | 14% | i | -26%
C=CCOc1ccc(CN(C)CC(=O)Nc2ccc3c(c2)CCC3)cc1 | -1% | i | 15% | i | -7%
COc1cc(CN2CCCC(C(=O)c3ccc4c5c(cccc35)CC4)C2)cc(OC)c1O (centres undefined) | ? | ? | 21µM* | i | -13%
COc1cc(OC)c(NC(=O)N2CC=C(c3c[nH]c4ccccc34)CC2)cc1Cl | · | i | · | i | ·
COC(=O)c1ccc(COc2ccccc2/C=C(\C#N)C(=O)Nc2c(C)cc(C)cc2C)cc1 | 8.2µM* | 12µM* | 5.8µM* | 16µM* | ?
Fc1ccc(CSc2ncnc3scc(-c4ccccc4)c23)cc1 | 0% | i | 22% | 15µM* | -1%
COc1cc(/C=N/N=C/c2cc(OC)c(O)c(OC)c2)cc(OC)c1O | -86% | i | 4% | i | -3%
CCOC(=O)[C@]12CCCC=C1N(Cc1ccc(Cl)cc1Cl)C(=O)[C@H](CC(=O)NCc1ccc(OC)c(OC)c1)C2 | · | ? | · | 18µM* | ·
Cc1cc(S(=O)(=O)Nc2c(C)nn(C)c2C)c(Cl)cc1Cl | ? | ? | -11% | 18µM* | -6%
Cc1ccc(C(c2nnnn2C2CCCC2)N2CCc3ccccc32)cc1 (centres undefined) | -8% | i | ? | 21µM* | 11%
CCN(CC)c1cc(C)c2cc(NC(=O)c3ccc(OC)c(OC)c3)ccc2n1 | · | 16µM* | · | i | ·
CC(=O)c1ccc(NC(=O)CCc2c(C)nc3c(c2C)c(=O)n(C)c(=O)n3C)cc1 | · | i | · | i | ·
CCn1c(SCC(=O)Nc2cccnc2Cl)nnc1-c1ccccc1 | 5% | i | -1% | 21µM* | -19%
Cc1cccc(CN2C(=O)CC(c3ccc(Cl)cc3)c3c(C)nn(-c4nc(C)cc(C)n4)c32)c1 (centres undefined) | · | i | · | i | ·
CNC(=O)CCC(=O)Nc1ccc(C)cc1 | -10% | i | 18% | i | 0%
CC1(C(=O)Nc2cccc(Oc3ccccc3)c2)Cc2c(-c3ccccc3)ccnc2O1 (centres undefined) | · | ? | · | i | ·
COc1ccc(NC(=O)c2oc3ccccc3c2NC(=O)c2ccc3c(c2)OCO3)cc1 | 8% | i | 10% | ? | 9.2µM*
CC1N=C(SCC(=O)c2ccc(F)cc2)N2C(C)N=C(SCC(=O)c3ccc(F)cc3)N12 (centres undefined) | · | i | · | i | ·
CC(=O)N1c2ccc(S(=O)(=O)N3CCCC(C(=O)N4CCCC(C)C4)C3)cc2CC1C (centres undefined) | -20% | i | 12% | i | ?
